Calls of active or inactive are those of the source. Unless noted, the rule behind the calls is not given here.
Tests used:
[1] = test system: Wnt5a (protein binding on small-molecule microarray); experiment: small molecules binding Wnt5a protein – biophysical, small-molecule microarray, 635/667 nm fluorescence, primary screen (AID 1142); conditions: 635 nm fluorescence, higher = more signal;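 note: fluorescence read at 667 nm with signal to noise per printed feature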
[2] = ATP-based viability of Huh7 replicon cells – cell-based, CellTiter-Glo luminescence, basal, 48 h, cytotoxicity control for HCV replication inhibitor project, primary screen (AID 1143); conditions: higher = more signal, called active from +8 up or from −8 down;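 note: Huh7 hepatoma cells carrying a hepatitis C replication reporter with no stimulus; test concentration not given here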
[3] = Pseudomonas biofilm growth suppression – PAO1 strain, BacTiter-Glo luminescence, LB-PBS, primary screen (AID 1144); conditions: P. aeruginosa PAO1 biofilm, 12 h, higher = more signal
[4] = basal CRE-LacZ reporter activity in PC12 – cell-based, unstimulated, primary screen (AID 1145); conditions: no forskolin, luminescence, 4.5 h, higher = more signal, called active from +8 up or from −8 down
[5] = forskolin-driven CRE-LacZ activity in PC12 – cell-based, CRE-LacZ reporter, forskolin-stimulated, primary screen (AID 1146); conditions: luminescence, 4.5 h, higher = more signal, called active from +8 up or from −8 down;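 note: PC12 cells with 6xCRE LacZ reporter stimulated by forskolin 10 µM; beta-galactosidase reporter signal reflecting CREB driven transcription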
[6] = biological target: Streptavidin (Streptomyces avidinii) (UniProt P22629); experiment: compounds binding control protein streptavidin – biophysical, small-molecule microarray, 635/667 nm fluorescence, artefact control for SMM compound annotation, primary screen (AID 1147); conditions: higher = more signal;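 note: signal reflects streptavidin binding to arrayed compounds as a control protein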
Streptavidin (Streptomyces avidinii), sequence (P22629 whole entry, looked up): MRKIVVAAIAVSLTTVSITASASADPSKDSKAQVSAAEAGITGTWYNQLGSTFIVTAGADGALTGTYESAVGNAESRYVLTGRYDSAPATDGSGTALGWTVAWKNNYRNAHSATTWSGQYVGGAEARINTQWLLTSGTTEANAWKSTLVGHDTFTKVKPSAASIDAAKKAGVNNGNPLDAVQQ

[7] = probe aInhba binding on compound microarray – biochemical, small-molecule microarray, 635/667 nm fluorescence, primary screen (AID 1148); conditions: higher = more signal;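 note: score merges 667nm spot fluorescence with signal-to-noise for antibody binding to printed compounds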
Torsin-1A (Homo sapiens) [8] = biological target: Torsin-1A (Homo sapiens) (UniProt O14656); experiment: TOR1A wild-type binding on microarray – cell lysate, small-molecule microarray, lysate, 635/667 nm, primary screen (AID 1149); conditions: COS7 hTOR1A-WT lysate, 635 nm fluorescence, higher = more signal
Torsin-1A (Homo sapiens), sequence (O14656 whole entry, looked up): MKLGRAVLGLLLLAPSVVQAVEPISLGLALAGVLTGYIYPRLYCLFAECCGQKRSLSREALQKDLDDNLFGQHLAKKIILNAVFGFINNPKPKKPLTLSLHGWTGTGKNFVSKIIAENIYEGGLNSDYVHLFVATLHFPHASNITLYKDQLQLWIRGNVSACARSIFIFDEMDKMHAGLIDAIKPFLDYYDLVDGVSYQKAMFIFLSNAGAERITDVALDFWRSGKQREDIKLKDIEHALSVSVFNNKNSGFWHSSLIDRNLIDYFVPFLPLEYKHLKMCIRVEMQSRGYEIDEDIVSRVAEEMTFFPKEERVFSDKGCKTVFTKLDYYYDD

Torsin-1A (Homo sapiens) [9] = biological target: Torsin-1A (Homo sapiens) (UniProt O14656); experiment: torsin A mutant lysate binding on microarrays – cell lysate, small-molecule microarray, COS7 lysate, 635/667 nm fluorescence, primary screen (AID 1150); conditions: COS7 hTOR1A mutant lysate, 635 nm fluorescence, higher = more signal;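 note: score pools 667 nm emission and signal to noise measuring lysate protein binding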
[10] = test system: Sonic hedgehog protein (Shh); experiment: Sonic hedgehog microarray binding compounds – biochemical, small-molecule microarray, 635/667 nm fluorescence, primary screen (AID 1151); conditions: 635 nm fluorescence, higher = more signal;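 note: Shh protein binding to compounds spotted on small-molecule microarray slides; score combines spot fluorescence intensity with signal-to-noise across triplicate slides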
[11] = optical density shifts of acrAB sulA E. coli – strain DRC41, OD650, 48 h, E. coli filamentation inducer project, primary screen (AID 1152); conditions: higher = more signal, called active from +8 up or from −8 down;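 note: E. coli MC1000 strain DRC41 lacking acrAB efflux pump and sulA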
[12] = probe aLefty1 binding on compound microarray – biochemical, small-molecule microarray, 635/667 nm fluorescence, primary screen (AID 1153); conditions: higher = more signal;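 note: score merges spot fluorescence with signal-to-noise ratio from the scanned slide images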
[13] = plasmodial surface anion channel blockers, osmotic lysis – cell-based, P. falciparum Indochina, OD700, 1 h, primary screen (AID 1154); conditions: P. falciparum Indochina infected RBC osmotic lysis, higher = more signal, called active from +8 up or from −8 down
[14] = plasmodial surface anion channel blockers, osmotic lysis – cell-based, P. falciparum Indochina, OD700, 2 h, primary screen (AID 1155);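 note: lysis reports solute entry through the parasite surface anion channel PSAC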; conditions: P. falciparum Indochina infected erythrocytes, higher = more signal, called active from +8 up or from −8 down
[15] = changes in parasitized red cell lysis, either direction – P. falciparum Indochina, OD700, 3 h, PSAC antagonist project, primary screen (AID 1156); conditions: P. falciparum-infected erythrocytes, osmotic lysis, higher = more signal, called active from +8 up or from −8 down
[16] = plasmodial surface anion channel blockers, osmotic lysis – cell-based, P. falciparum Indochina, OD700, 18 h, primary screen (AID 1157); conditions: P. falciparum Indochina infected erythrocytes, osmotic lysis OD700, 18 h; higher = more signal, called active from +8 up or from −8 down
[17] = S6 kinase pathway phospho-S6 level changes – cell-based, A549, cytoblot, luminescence, serum-stimulated, primary screen (AID 1158); conditions: 5 h, higher = more signal;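 note: serum-stimulated A549 lung adenocarcinoma cells; signal is phosphorylated S6 detected by cytoblot immunostaining with HRP secondary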
[18] = biological target: NADPH oxidase 2 (Homo sapiens) (UniProt P04839); experiment: compounds shifting NOX2 Amplex Red fluorescence – cell-based, HEK293-NOX2, PMA-stimulated, NOX inhibitor project, primary screen (AID 1159); conditions: 45 min, higher = more signal, called active from +8 up or from −8 down; note: test concentration not given here
NADPH oxidase 2 (Homo sapiens), sequence (P04839 whole entry, looked up): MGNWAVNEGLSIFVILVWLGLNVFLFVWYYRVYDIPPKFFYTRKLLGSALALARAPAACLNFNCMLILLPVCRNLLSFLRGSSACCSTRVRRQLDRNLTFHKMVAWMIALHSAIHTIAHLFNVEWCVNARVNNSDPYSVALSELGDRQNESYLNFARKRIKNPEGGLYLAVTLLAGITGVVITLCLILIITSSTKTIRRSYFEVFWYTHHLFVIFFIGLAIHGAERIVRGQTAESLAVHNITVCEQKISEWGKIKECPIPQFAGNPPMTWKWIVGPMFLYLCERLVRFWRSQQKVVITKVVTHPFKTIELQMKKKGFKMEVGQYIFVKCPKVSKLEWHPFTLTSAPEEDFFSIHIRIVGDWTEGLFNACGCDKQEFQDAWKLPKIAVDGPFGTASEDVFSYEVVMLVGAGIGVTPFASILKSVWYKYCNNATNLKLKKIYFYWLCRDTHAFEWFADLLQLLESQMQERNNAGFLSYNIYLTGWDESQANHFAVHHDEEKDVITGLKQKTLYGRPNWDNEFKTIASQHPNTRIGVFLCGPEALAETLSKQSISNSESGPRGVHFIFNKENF

[19] = biological target: NADPH oxidase 4 (Homo sapiens) (UniProt Q9NPH5); experiment: compounds shifting NOX4 Amplex Red fluorescence – cell-based, HEK293-NOX4, tetracycline-induced, NOX inhibitor project, primary screen (AID 1160); conditions: HEK293-NOX4, Amplex Red H2O2 fluorescence, 45 min; higher = more signal, called active from +8 up or from −8 down
NADPH oxidase 4 (Homo sapiens), sequence (Q9NPH5 whole entry, looked up): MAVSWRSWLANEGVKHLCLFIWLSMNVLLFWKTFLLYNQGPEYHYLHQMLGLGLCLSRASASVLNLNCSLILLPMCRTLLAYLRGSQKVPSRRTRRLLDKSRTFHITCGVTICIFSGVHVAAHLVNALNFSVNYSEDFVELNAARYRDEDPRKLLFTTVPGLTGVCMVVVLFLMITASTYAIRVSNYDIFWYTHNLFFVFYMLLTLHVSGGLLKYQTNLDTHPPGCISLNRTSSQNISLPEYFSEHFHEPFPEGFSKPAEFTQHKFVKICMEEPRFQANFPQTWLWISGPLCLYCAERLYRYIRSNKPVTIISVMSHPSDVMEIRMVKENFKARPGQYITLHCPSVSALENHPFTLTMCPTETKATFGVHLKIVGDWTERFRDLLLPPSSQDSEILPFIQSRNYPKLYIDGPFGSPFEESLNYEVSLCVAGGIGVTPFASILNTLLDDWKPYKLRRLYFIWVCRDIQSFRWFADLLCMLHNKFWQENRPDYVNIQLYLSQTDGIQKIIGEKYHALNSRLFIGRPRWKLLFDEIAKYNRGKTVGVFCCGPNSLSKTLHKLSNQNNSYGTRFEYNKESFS

[20] = biological target: NADPH oxidase 5 (Homo sapiens) (UniProt Q96PH1); experiment: compounds shifting NOX5 Amplex Red fluorescence – cell-based, HEK293-NOX5, NOX inhibitor project, primary screen (AID 1161); conditions: HEK293-NOX5, ionomycin, 45 min, higher = more signal
NADPH oxidase 5 (Homo sapiens), sequence (Q96PH1 whole entry, looked up): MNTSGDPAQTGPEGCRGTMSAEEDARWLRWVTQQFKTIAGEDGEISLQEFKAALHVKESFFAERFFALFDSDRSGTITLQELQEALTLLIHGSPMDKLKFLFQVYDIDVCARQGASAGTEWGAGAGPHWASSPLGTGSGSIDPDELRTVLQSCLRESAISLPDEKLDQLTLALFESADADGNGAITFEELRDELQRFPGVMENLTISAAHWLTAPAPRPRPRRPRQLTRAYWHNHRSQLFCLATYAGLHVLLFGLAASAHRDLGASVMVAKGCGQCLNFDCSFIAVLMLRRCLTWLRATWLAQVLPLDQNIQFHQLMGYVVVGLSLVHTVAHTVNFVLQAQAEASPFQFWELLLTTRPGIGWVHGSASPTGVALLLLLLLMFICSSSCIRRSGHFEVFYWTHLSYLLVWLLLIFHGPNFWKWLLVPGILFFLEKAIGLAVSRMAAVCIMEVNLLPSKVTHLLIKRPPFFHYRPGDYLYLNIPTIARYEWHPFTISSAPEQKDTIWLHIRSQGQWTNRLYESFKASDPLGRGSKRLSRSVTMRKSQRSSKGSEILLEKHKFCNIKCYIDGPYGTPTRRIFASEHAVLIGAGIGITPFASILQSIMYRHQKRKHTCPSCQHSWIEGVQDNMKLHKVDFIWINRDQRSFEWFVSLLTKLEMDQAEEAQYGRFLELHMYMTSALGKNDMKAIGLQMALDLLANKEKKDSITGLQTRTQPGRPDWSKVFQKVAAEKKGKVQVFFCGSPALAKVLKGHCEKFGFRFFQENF

Row | Compound | composite z-score [1] | z-score [2] | z-score [3] | z-score [4] | z-score [5] | composite z-score [6] | composite z-score [7] | composite z-score (Torsin-1A (Homo sapiens) [8]) | composite z-score (Torsin-1A (Homo sapiens) [9]) | composite z-score [10] | z-score [11] | composite z-score [12] | z-score [13] | z-score [14] | z-score [15] | z-score [16] | z-score [17] | z-score [18] | z-score [19] | z-score [20]
1 | CCOC(=O)c1ccc(NC(=O)O[C@H]2[C@H](OC(=O)Nc3ccc4c(c3)OCO4)[C@H](OC(=O)Nc3ccc4c(c3)OCO4)[C@@H](OC)O[C@@H]2CO)cc1 | 0.662 | -2.23 (inactive) | 1.55 (inactive) | 0.0918 (inactive) | -0.195 (inactive) | 0.245 | 0.386 | 0.807 | 0.505 | 1.76 | -0.351 (inactive) | 0.408 | 23.4 (active) | 6.99 (inactive) | 0.726 (inactive) | 1.55 (inactive) | -0.535 | -0.984 (inactive) | -0.54 (inactive) | -1.28
2 | CC(CO)N1C(=O)[C@@H]2[C@H]3C(=O)OCC=C[C@H]3OC23C=CCN(Cc2ccccc2)C(=O)[C@@H]13 (stereo not given in full) | 0.0691 | 0.0021 (inactive) | -1.11 (inactive) | -1.44 (inactive) | -1.08 (inactive) | -0.245 | -0.21 | -1.32 | -0.14 | -0.0627 | 2.36 (inactive) | -0.191 | 0.116 (inactive) | -1.05 (inactive) | -0.355 (inactive) | -1.39 (inactive) | 0.473 | 0.991 (inactive) | 0.662 (inactive) | 1.49
3 | CCCNC(=O)[C@@]1(c2ccc([N+](=O)[O-])cc2)CC(=O)N(C2CCCCC2)[C@@H]1c1ccc(CO)cc1 | -0.0471 | -1.83 (inactive) | 0.812 (inactive) | 0.324 (inactive) | -0.775 (inactive) | 0.206 | 0.138 | 0.0388 | 0.455 | 0.511 | 0.774 (inactive) | 0.062 | 2.1 (inactive) | 1.01 (inactive) | 1.21 (inactive) | 0.988 (inactive) | -0.002 | 0.325 (inactive) | 0.901 (inactive) | 0.877
4 | O=C1C2C=CC(C(O)c3ccccc3)N(Nc3ccccc3F)C2C(=O)N1c1ccccc1 (stereo not given) | 0.1 | -1.7 (inactive) | 0.298 (inactive) | 0.0707 (inactive) | 0.39 (inactive) | 0.23 | -0.127 | -0.292 | -0.493 | -0.244 | 0.0394 (inactive) | 0.002 | 7.12 (inactive) | 1.21 (inactive) | 0.368 (inactive) | 0.632 (inactive) | 0.113 | -2.07 (inactive) | -3.6 (inactive) | -2.26
5 | COc1ccc([Si](C)(C)[C@H]2[C@H](CCO)O[C@@]3(C(=O)N(Cc4cccc(N5C(=O)COc6ccccc65)c4)c4ccccc43)[C@@H]2C)cc1 | -0.285 | -6.25 (inactive) | -1.83 (inactive) | 2.41 (inactive) | -1.52 (inactive) | 0.174 | -0.128 | -0.451 | -0.298 | 0.419 | 1.76 (inactive) | 0.122 | 2.15 (inactive) | 3.18 (inactive) | 1.7 (inactive) | 1.77 (inactive) | 0.805 | -1.26 (inactive) | 1.1 (inactive) | 1.09
6 | COc1ccc(-c2cc3c(c(CCc4ccccc4)n2)[Si](C(C)C)(C(C)C)OC3)cn1 | -0.131 | -0.817 (inactive) | -0.0937 (inactive) | -0.127 (inactive) | 0.307 (inactive) | 0.294 | -0.0986 | 0.188 | -0.168 | 0.434 | -0.0928 (inactive) | -0.196 | 3.8 (inactive) | 0.745 (inactive) | -0.119 (inactive) | 0.114 (inactive) | -0.108 | -0.44 (inactive) | -0.0624 (inactive) | -1.49
7 | COCCOC(=O)N1C(=O)[C@@]2(c3cc(C#CCNC(N)=O)ccc31)[C@H](C(=O)N1CCc3cc(OC)c(OC)cc3C1)[C@H]1C(=O)O[C@H](c3ccccc3)[C@H](c3ccccc3)N1[C@@H]2c1ccccc1OCCO | 0.358 | -2.32 (inactive) | -0.772 (inactive) | 0.0776 (inactive) | -0.979 (inactive) | 0.639 | 0.0301 | 0.969 | 0.498 | 1.81 | 1.83 (inactive) | 0.479 | 3.14 (inactive) | 0.178 (inactive) | 0.435 (inactive) | -0.244 (inactive) | 1.81 | 1.58 (inactive) | 1.09 (inactive) | -0.672
8 | CCCCC=C[C@@H](NC(=O)c1ccc(-c2ccccc2)cc1)c1ccccc1 | -0.0312 | -1.76 (inactive) | -0.00961 (inactive) | 0.197 (inactive) | -0.013 (inactive) | 1.18 | 0.319 | 0.58 | 0.871 | -0.181 | -1.63 (inactive) | 0.258 | 2.54 (inactive) | 0.631 (inactive) | -0.309 (inactive) | 0.862 (inactive) | 0.0893 | -0.473 (inactive) | -1.12 (inactive) | 1.46
9 | CC(=O)c1ccc(C(O)C2C=CC3C(=O)N(c4ccccc4)C(=O)C3N2Nc2ccc(C#N)cc2)cc1 (stereo not given) | -0.14 | 0.338 (inactive) | -0.864 (inactive) | 1.19 (inactive) | 0.574 (inactive) | 1.14 | 0.0422 | -0.167 | 0.261 | -0.964 | -1.54 (inactive) | 0.192 | 18 (active) | 2.58 (inactive) | 1.27 (inactive) | 1.44 (inactive) | -1.15 | -2.48 (inactive) | -5.89 (inactive) | -4.43

Source: PubChem BioAssay
